Laboratory results reported in PubChem BioAssay (Tox21).
Inconclusive results are not listed. Activity calls are given as the source filed them. Unless noted, the call rests on the fitted dose curve; in most records, active means well fitted curve in the direction sought with a large enough effect in the repeat runs; inconclusive means weak or mixed curves; inactive means no such curve, though single readings can be large; an effect the other way counts as inactive or inconclusive.

Experiments:
[1] = qHTS assay to identify small molecule antagonists of the thyroid receptor (TR) signaling pathway (AID 743065); further: series mostly up to about 70 µM; nearly all actives have a fitted effect of over 55% in size
Outline: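 GH3.TRE-Luc rat pituitary cells carrying two TR response elements driving luciferase were plated for 4 h, given compound plus 1 nM T3 (final), and incubated 23.5 h at 37 C. ONE-Glo luminescence measured reporter inhibition; CellTiter-Fluor fluorescence tracked cytotoxicity.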

[2] = test system: thyroid hormone receptor (rat, GH3 cells); experiment: qHTS assay to identify small molecule agonists of the thyroid receptor (TR) signaling pathway (AID 743066; calls by dose curve)
[3] = molecular target: Estrogen receptor (Homo sapiens) (UniProt P03372); experiment: qHTS assay to identify small molecule antagonists of the estrogen receptor alpha (ER-alpha) signaling pathway (AID 743069; active means well fitted curve in the direction sought with a large enough effect in the signal ratio in the repeat runs, not every such curve was filed as active; the % refers to the signal ratio)
Outline: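 A 17beta-estradiol challenge was applied right after compound transfer to ER-alpha-UAS-bla HEK293 cells previously kept in charcoal-stripped serum. Plates stood 18 hr at 37C and 5% CO2; fluorescence was read following 2 hr FRET substrate loading at room temperature.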

[4] = qHTS assay to identify small molecule antagonists of the estrogen receptor alpha (ER-alpha) signaling pathway - cell viability counter screen (AID 743074; calls by dose curve;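 further: HEK293 cells carrying ER-alpha-UAS-bla reporter stimulated with 17beta-estradiol; nearly all actives have a fitted effect of over 45% in size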)
[5] = molecular target: Estrogen receptor (Homo sapiens) (UniProt P03372); experiment: qHTS assay to identify small molecule agonists of the estrogen receptor alpha (ER-alpha) signaling pathway (AID 743075; calls by dose curve;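 further: HEK293 GripTite cells with ER-alpha and UAS-driven beta-lactamase reporter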)
[6] = molecular target: Estrogen receptor (Homo sapiens) (UniProt P03372); experiment: qHTS assay to identify small molecule agonists of the estrogen receptor alpha (ER-alpha) signaling pathway using the BG1 cell line (AID 743079); further: nearly all actives have a fitted effect of over 20% in size
[7] = qHTS assay to identify small molecule antagonists of the estrogen receptor alpha (ER-alpha) signaling pathway using the BG1 cell line (AID 743080; calls by dose curve;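 further: BG1 cells stimulated with 17beta-estradiol alongside compound; series mostly up to about 70 µM; nearly all actives have a fitted effect of over 25% in size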)
Outline: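 Seeding, 24 h rest, compound transfer from DMSO, 17beta-estradiol addition, 21.5 h incubation, CellTiter-Fluor (30 min, 37 C), then ONE-Glo (30 min, room temperature): this sequence was run on BG1-Luc-4E2 reporter cells.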

[8] = qHTS assay to identify small molecule antagonists of the estrogen receptor alpha (ER-alpha) signaling pathway using the BG1 cell line - cell viability counter screen (AID 743081);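 further: compound given together with 17beta-estradiol as the ER stimulus; series mostly up to about 70 µM; nearly all actives have a fitted effect of over 45% in size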
[9] = molecular target: Aromatase (Homo sapiens) (UniProt P11511); experiment: qHTS assay to identify aromatase inhibitors (AID 743083); further: series mostly up to about 70 µM; nearly all actives have a fitted effect of over 55% in size
[10] = qHTS assay to identify aromatase inhibitors - cell viability counter screen (AID 743084);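 further: cells stimulated with testosterone during compound exposure; nearly all actives have a fitted effect of over 55% in size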
[11] = molecular target: Aryl hydrocarbon receptor (Homo sapiens) (UniProt P35869); experiment: qHTS assay to identify small molecule that activate the aryl hydrocarbon receptor (AhR) signaling pathway (AID 743085);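 further: HG2L7.5c1 human HepG2 liver cells with stably integrated DRE-driven firefly reporter; series mostly up to about 70 µM; nearly all actives have a fitted effect of over 15% in size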
Outline: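 Luminescence read-out: ONE-Glo reagent, 30 min at room temperature, in HG2L7.5c1 HepG2 reporter cells treated 24 h at 37C. Viability was measured beforehand by CellTiter-Fluor fluorescence after 30 min at 37C.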

[12] = qHTS assay to identify small molecule that activate the aryl hydrocarbon receptor (AhR) signaling pathway - cell viability counter screen (AID 743086);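 further: HepG2 liver cells carrying the AhR DRE luciferase reporter; series mostly up to about 70 µM; nearly all actives have a fitted effect of over 45% in size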
Outline: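 HepG2-AhR-luc (HG2L7.5c1) cells, 4000/well, were preincubated 5 h at 37C, exposed to compound in qHTS format for 24 hr at 37C, then given CellTiter-Fluor for 30 min; viability was read as fluorescence in the reporter wells.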

[13] = molecular target: Peroxisome proliferator-activated receptor gamma (Homo sapiens) (UniProt P37231); experiment: qHTS assay to identify small molecule agonists of the peroxisome proliferator-activated receptor gamma (PPARg) signaling pathway (AID 743094; active means well fitted activation curve with a large enough effect in the signal ratio in the repeat runs, not every such curve was filed as active; the % refers to the signal ratio)
Outline: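 HEK293H PPARg-bla cells, 5 h settle at 37C/5% CO2; compound (DMSO) 17 h, 37C; B/G FRET substrate 1 h RT; fluorescence intensity read-out. qHTS format.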

[14] = qHTS assay for small molecule agonists of the antioxidant response element (ARE) signaling pathway (AID 743202; active means well fitted activation curve with a large enough effect in the signal ratio in the repeat runs, not every such curve was filed as active; the % refers to the signal ratio)
Outline: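 Following a 16 h, 37 C exposure of reporter HepG2 cells (ARE-driven beta-lactamase, 2,000 cells/well) to compounds, FRET substrate was applied for 2 h at room temperature and fluorescence intensity recorded.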

[15] = qHTS assay for small molecule agonists of the antioxidant response element (ARE) signaling pathway - cell viability counter screen (AID 743203; calls by dose curve; further: nearly all actives have a fitted effect of over 55% in size)
Outline: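 Luminescence read-out (CellTiter-Glo, 30 min at room temperature) measured cell viability in the same wells as the ARE beta-lactamase reporter. HepG2 ARE-bla cells were treated with compounds for 16 hrs at 37C/5% CO2.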

[16] = qHTS assay for small molecule activators of the heat shock response signaling pathway - cell viability counter screen (AID 743209); further: nearly all actives have a fitted effect of over 50% in size
Outline: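 HSE-bla HeLa; 1500 cells/well; overnight 37 C, 5% CO2; compound 5 h 37 C; LiveBLAzer B/G substrate 2.5 h RT; CellTiter-Glo 30 min RT; luminescence.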

[17] = qHTS assay for small molecule activators of the heat shock response signaling pathway (AID 743210; active means well fitted activation curve with a large enough effect in the signal ratio in the repeat runs, with a control signal flat, not every such curve was filed as active; the % refers to the signal ratio; further: series mostly up to about 63 µM)
Outline: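 Heat shock element–beta-lactamase HeLa reporter cells; qHTS with compounds for 5 h at 37 C; detection by FRET substrate fluorescence after 2.5 h at RT.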

[18] = molecular target: Peroxisome proliferator-activated receptor gamma (Homo sapiens) (UniProt P37231); experiment: qHTS assay to identify small molecule antagonists of the peroxisome proliferator-activated receptor gamma (PPARg) signaling pathway (AID 743191; calls by dose curve; further: series mostly up to about 63 µM; nearly all actives have a fitted effect of over 30% in size)
Outline: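 GeneBLAzer PPARg UAS-bla HEK293H cells carrying a UAS-driven beta-lactamase reporter were plated at 3000 cells/well, preincubated 5 h at 37C, then given compound for 17 h at 37C; LiveBLAzer B/G FRET substrate was read after 1 h at room temperature.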

[19] = qHTS assay to identify small molecule antagonists of the peroxisome proliferator-activated receptor gamma (PPARg) signaling pathway - cell viability counter screen (AID 743194); further: nearly all actives have a fitted effect of over 55% in size
Outline: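 PPARg-UAS-bla HEK293H cells were plated, rested 5 h at 37 C, then treated with compounds plus rosiglitazone (50 nM final) for 17 h at 37 C; viability was then read by CellTiter-Glo luminescence after 30 min at room temperature.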

Measured: Potency

Aromatase (Homo sapiens), sequence (P11511 whole entry, looked up): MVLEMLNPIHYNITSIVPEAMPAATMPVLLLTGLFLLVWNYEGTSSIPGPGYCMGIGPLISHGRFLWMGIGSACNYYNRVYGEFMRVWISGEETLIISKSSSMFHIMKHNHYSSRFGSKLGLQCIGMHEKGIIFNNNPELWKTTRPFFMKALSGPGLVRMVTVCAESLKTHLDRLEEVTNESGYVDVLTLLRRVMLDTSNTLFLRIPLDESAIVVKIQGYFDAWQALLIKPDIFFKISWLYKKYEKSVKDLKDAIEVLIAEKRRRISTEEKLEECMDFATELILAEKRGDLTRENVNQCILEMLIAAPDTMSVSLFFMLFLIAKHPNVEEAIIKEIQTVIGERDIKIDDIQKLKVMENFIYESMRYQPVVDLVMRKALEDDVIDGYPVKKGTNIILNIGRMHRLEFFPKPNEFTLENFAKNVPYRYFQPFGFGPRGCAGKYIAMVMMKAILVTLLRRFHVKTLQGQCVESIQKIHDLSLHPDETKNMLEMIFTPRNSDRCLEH
Estrogen receptor (Homo sapiens), sequence (P03372 whole entry, looked up): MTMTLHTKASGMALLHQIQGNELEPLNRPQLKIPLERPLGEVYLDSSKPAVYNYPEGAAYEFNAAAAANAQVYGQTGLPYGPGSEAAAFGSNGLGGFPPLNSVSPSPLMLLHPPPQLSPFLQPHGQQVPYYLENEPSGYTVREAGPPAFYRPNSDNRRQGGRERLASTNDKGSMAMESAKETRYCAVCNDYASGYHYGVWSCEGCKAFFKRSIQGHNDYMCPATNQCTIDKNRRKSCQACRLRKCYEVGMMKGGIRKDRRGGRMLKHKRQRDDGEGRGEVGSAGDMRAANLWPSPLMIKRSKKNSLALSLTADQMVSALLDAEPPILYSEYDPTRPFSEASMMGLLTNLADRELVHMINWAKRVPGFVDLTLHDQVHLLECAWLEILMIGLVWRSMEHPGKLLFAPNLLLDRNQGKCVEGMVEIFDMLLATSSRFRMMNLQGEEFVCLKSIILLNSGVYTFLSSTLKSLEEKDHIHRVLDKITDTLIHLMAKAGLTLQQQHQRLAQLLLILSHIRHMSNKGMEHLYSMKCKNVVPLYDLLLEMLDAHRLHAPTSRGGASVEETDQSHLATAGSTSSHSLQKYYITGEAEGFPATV
Peroxisome proliferator-activated receptor gamma (Homo sapiens), sequence (P37231 whole entry, looked up): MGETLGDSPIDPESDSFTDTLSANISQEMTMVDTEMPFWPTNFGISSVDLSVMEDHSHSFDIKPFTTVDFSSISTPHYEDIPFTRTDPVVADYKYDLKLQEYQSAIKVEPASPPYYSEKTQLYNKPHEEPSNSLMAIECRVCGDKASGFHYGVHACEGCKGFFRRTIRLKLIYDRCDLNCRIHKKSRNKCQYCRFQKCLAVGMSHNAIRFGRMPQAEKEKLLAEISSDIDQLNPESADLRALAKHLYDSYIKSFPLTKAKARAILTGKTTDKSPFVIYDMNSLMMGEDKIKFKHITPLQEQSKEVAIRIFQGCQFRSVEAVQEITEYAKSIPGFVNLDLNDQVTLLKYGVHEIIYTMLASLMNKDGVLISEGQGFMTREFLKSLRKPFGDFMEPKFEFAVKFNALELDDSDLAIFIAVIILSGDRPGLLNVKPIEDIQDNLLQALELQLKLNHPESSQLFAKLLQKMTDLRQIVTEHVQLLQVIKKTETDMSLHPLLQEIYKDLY
Aryl hydrocarbon receptor (Homo sapiens), sequence (P35869 whole entry, looked up): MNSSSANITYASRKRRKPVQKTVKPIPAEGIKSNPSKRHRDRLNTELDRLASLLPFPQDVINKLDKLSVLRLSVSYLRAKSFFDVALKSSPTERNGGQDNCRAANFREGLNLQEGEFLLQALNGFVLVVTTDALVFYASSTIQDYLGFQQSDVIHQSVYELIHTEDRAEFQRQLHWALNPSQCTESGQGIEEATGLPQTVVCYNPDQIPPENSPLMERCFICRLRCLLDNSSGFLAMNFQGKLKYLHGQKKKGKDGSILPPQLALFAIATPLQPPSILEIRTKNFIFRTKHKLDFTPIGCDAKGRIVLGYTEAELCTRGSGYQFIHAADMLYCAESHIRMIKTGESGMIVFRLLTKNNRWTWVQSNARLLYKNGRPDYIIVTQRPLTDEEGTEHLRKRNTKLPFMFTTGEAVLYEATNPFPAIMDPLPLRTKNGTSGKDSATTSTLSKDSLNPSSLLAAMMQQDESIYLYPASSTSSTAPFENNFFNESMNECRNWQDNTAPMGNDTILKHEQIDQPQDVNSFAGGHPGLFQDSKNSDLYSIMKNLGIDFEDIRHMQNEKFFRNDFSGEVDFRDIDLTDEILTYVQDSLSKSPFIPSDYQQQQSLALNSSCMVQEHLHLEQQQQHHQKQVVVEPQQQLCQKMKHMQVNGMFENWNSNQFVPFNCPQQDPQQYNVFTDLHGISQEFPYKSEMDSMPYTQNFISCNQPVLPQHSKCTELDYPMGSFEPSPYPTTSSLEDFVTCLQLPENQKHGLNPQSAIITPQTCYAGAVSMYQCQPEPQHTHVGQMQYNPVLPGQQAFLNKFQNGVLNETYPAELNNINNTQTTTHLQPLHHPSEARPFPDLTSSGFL

OCCCC1CCCCC1
not listed: [18] | [19]
inactive: all other assays above

CCOC(=O)[C@H](CCc1ccccc1)N[C@@H](C)C(=O)N1[C@H](C(=O)O)C[C@@H]2CCC[C@@H]21
not listed: [7] | [11] | [15]
inactive: all other assays above

CC(C)OC(=O)c1ccccc1
not listed: [4] | [7] | [13] | [18]
inactive: all other assays above

OC1CCCCC1c1ccccc1 (stereo unspecified)
not listed: [7] | [13] | [18]
inactive: all other assays above

CC(C)(CC(=O)O)C(=O)O
not listed: [7] | [13]
inactive: all other assays above

CCOC(=O)c1cccc(N)c1
not listed: [6] | [7] | [11] | [13] | [18]
inactive: all other assays above

C/C=C(\C)C#N
not listed: [14] | [18] | [19]
inactive: all other assays above
